Screens as filed in PubChem.
Anthrax LF prot: blocks Bacillus anthracis lethal factor protease; 0.12% of 360,000 active; inhibition, % at 10 µM; multiplex microsphere protease cleavage assay, LF; AID 588501; P15917; also: plate controls were buffer without enzyme for full effect and enzyme alone for no effect
Target sequence (P15917 whole entry, looked up): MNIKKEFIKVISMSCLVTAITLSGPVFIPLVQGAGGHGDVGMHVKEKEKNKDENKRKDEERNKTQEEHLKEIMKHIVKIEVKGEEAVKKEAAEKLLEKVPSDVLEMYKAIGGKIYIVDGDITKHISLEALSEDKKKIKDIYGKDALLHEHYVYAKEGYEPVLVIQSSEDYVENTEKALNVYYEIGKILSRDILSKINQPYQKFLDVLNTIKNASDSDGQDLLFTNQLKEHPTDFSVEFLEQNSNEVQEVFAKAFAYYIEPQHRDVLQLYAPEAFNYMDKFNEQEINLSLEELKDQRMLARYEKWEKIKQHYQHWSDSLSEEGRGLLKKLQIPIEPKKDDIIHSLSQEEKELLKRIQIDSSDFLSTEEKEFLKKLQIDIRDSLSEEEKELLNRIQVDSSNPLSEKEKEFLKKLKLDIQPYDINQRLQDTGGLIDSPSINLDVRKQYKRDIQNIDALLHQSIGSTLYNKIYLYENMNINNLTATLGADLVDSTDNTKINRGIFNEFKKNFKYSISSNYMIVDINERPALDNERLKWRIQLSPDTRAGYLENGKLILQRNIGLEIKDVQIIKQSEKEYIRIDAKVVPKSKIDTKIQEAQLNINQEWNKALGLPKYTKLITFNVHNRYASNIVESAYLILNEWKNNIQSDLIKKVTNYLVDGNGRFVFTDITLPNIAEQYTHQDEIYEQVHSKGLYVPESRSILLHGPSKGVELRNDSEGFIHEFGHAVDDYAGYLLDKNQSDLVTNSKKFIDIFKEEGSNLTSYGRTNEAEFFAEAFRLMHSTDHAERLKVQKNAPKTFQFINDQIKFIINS
Bead autofluor: compound fluorescence in toxin protease inhibitor counterscreen; compound autofluorescence counterscreen, microsphere flow cytometry; hits give high values; fluorescence intensity (no concentration beside the values); 3.1% of 360,000 active; in the data active = fluorescence intensity above about 16000; inconclusive = no clear call, values can overlap the other calls
PriA SSB inh: inhibitors of Klebsiella pneumoniae PriA binding to SSB C-terminal tail. AlphaScreen SSBct-PriA binding, biotinylated peptide. inhibition, % at 33 µM. 0.6% of 430,000 active. AID 1272365; in the data active = inhibition mostly above about 37%, no sharp cut-off; inactive = mostly below about 20%;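 also: plate controls were negative control peptide for no effect and reference peptide for full effect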
BoNT A protease: blocks Botulinum neurotoxin A light chain protease. multiplex microsphere protease substrate cleavage, flow cytometry. 0.17% of 360,000 active. inhibition, % at 10 µM. AID 588499; also: plate controls were buffer without enzyme for full effect and enzyme alone for no effect
BoNT-F LC inh: BoNT F light chain protease inhibition | inhibition, % at 10 µM | Multiplex microsphere protease cleavage assay, flow cytometry | 0.22% of 360,000 active | AID 588497; in the data active = inhibition above about 35%, passing the limit was not always enough; inconclusive = no clear call, values can overlap the other calls; also: plate controls were buffer without enzyme for full effect and enzyme alone for no effect
Active calls of the source: *; ? = inconclusive; . = no result shown. Sampled rows, rich in hits. Any-hit rate of the full collection: about 3.1%. Rule as the data show it, unless noted: active = inhibition above about 30%; inconclusive = no clear call, values can overlap the other calls; inactive = below that.

SMILES	Anthrax LF prot	Bead autofluor	PriA SSB inh	BoNT A protease	BoNT-F LC inh
COc1ccc(-c2[nH]ncc2Oc2ccccc2OC)c(O)c1	-6	24038*	11	-4	-8
O=c1[nH]c(=S)n(CCC2=CCCCC2)c(O)c1C=NCc1cccnc1	-8	24166*	.	?	-5
O=C(O)C1CC(=O)N(c2ccc(OCc3ccccc3)cc2)C1 (stereo not given)	1	21268*	0	3	4
Cc1nn(Cc2c(F)c(F)c(F)c(F)c2F)c(C)c1NC(=O)c1nn(C)cc1Br	2	5370	-19	0	2
CCCN1CCCc2cc(CCNS(=O)(=O)c3ccc(OC)c(F)c3)ccc21	.	.	66*	.	.
CCOC(=O)N1CCN(S(=O)(=O)c2ccc(OC)c(OC)c2)CC1	-1	25529*	-10	-3	-7
CCC(C)/C=C(C)/C=C/C1=CC2=C(Cl)C(=O)C(C)(OC(C)=O)C(=O)C2=CO1 (stereo not given)	-9	5298	45*	0	-16
Oc1ccc(COc2cccc3cccnc23)c2cccnc12	.	.	32	.	.
COCCn1c(=S)[nH]c2cc(C(=O)N3CCC(C(N)=O)(N4CCCCC4)CC3)ccc2c1=O	-7	22116*	-23	3	3
COc1ccccc1OCCCn1c(=O)sc2ccccc21	-5	20682*	-25	?	-3
COC(=O)c1ccc(NC2c3ncccc3C(=O)N2Cc2cccs2)cc1 (stereo not given)	-2	1971	-3	0	-4
O=C(Nc1ccccc1N1CCCCC1)c1ccccc1F	-2	23407*	-52	-1	-5
Cc1nn(C[C@H](O)COc2ccc3ccccc3c2Cl)c(C)c1Br	.	.	-3	.	.
O=c1ccc(-c2ccccn2)n[nH]1	.	.	3	.	.
COc1cc(S(=O)(=O)N2CCOCC2)ccc1NC(=O)COC(=O)c1cc(OC)c(OC)c(OC)c1	-2	4256	8	3	13
O=c1ccc(-c2ccccc2)nn1CCCNS(=O)(=O)c1ccc2c(c1)CCCC2	.	.	-9	.	.
Nc1nn2c(-c3ccccn3)nnc2s1	.	.	60*	.	.
CCN1CCN(c2ncnc3c2nnn3Cc2ccccc2)CC1	-2	3080	-6	1	1
Clc1cc2c(c3ncccc13)OCN(Cc1ccccc1)C2	.	.	89*	.	.
CC1CC(=O)N(CCc2ccccc2)C(=O)C1	5	2874	-17	0	-3
Cc1ccc(S(=O)(=O)N(C)c2ccc(C(=O)NCc3ccco3)cc2)cc1	.	.	4	.	.
CC(=NNC(=O)CSc1nc2ccccc2s1)c1cccnc1	.	.	-7	.	.
NC(=O)C1CCCN1S(=O)(=O)c1ccccc1 (stereo not given)	.	.	12	.	.
O=c1ccc(-c2ccc(Cl)cc2)nn1CCCNS(=O)(=O)Cc1ccccc1	.	.	3	.	.
CC(=O)Nc1cccc(OCC(O)Cn2cnc3ccccc32)c1 (stereo not given)	-1	22621*	-11	?	-4
SMILES	Anthrax LF prot	Bead autofluor	PriA SSB inh	BoNT A protease	BoNT-F LC inh
O=S(=O)(NCC(O)c1csc2ccccc12)c1ccc(Cl)s1 (stereo not given)	.	.	-5	.	.
CCCCSCc1ccc(C(=O)O)o1	0	20913*	-6	3	6
O=C(CCCn1c(SCC(=O)NCC2CCCO2)nc2ccccc2c1=O)NCc1ccccc1 (stereo not given)	-6	22190*	-10	0	3
Cn1c(=O)oc2cc(S(=O)(=O)NCCC(=O)N3CCc4ccccc43)ccc21	-2	21642*	-9	?	6
COc1ccc2nc3cccc(OC)c3nc2c1	0	3991	10	5	2
O=C(COc1ccc(N2CC(C(=O)O)CC2=O)cc1)Nc1cccc(C(F)(F)F)c1 (stereo not given)	1	23245*	-14	?	-1
CCOC(=O)Nc1ccc(S(=O)(=O)Nc2nc(C)cc(C)n2)cc1	0	24252*	1	-4	-6
Cc1cc(C)nc(SCc2c(C(=O)N3CCc4ccccc43)nnn2-c2ccccc2)n1	.	.	24	.	.
Cc1nsc(C(=O)N2CCN(c3ccccn3)CC2)n1	.	.	-22	.	.
COc1cccc(C2NC(=O)NC(C)=C2C(=O)Nc2cc(OC)ccc2OC)c1 (stereo not given)	1	17900*	6	-4	-5
O=C(CN1CCCc2ccccc21)N/N=C\C=C/c1ccccc1	.	.	39*	.	.
O=C(O)CN(Cc1ccccc1)S(=O)(=O)c1ccc(F)cc1	1	20545*	-16	-3	-6
COc1ccc2[nH]c(=O)c(CN(C(=O)c3cccnc3)c3cc(C)ccc3C)cc2c1	-22	18114*	-13	-17	-82
CCCCOC(=O)CNc1n[nH]c(=S)[nH]c1=O	0	21415*	-6	?	6
O=S(=O)(N=C(NNS(=O)(=O)c1ccccc1)c1ccccc1)c1ccccc1	.	.	-3	.	.
O=C(Nc1ccccn1)C1CCN(S(=O)(=O)c2cccs2)CC1	0	9759	-15	-1	-4
COc1cccc(C=NNc2ccc([N+](=O)[O-])cn2)c1OC	-4	4000	0	1	-13
COc1ccc(C(=O)CN2CCCCC2)cc1	-2	4106	47*	0	6
Cc1ccccc1NC(=O)c1cccc(C(=O)Nc2ccccc2C)c1	-7	4155	-6	4	?
CCCn1cc(C(CC(=O)O)C(=O)O)c2ccccc21 (stereo not given)	0	24400*	-6	-1	-2
CN(/C=C/C(=O)C(F)(F)F)Cc1ccccc1	-2	24286*	-7	-2	-4
O=C(Cn1c(=O)oc2cc(S(=O)(=O)N3CCCC3)ccc21)NCc1ccc(F)cc1	-3	6277	104*	0	-1
COc1cc(NC(=O)Cc2nn(C)c(=O)c3ccccc23)cc(OC)c1OC	-1	17080*	-21	?	-3
CC1=CC(C)(C)N(C(=O)c2ccccc2)c2ccccc21	1	23091*	-29	2	4
C=CCN(c1ccccc1)S(=O)(=O)c1cccc(C(=O)Nc2ccncc2)c1	-3	5860	3	-1	-8
SMILES	Anthrax LF prot	Bead autofluor	PriA SSB inh	BoNT A protease	BoNT-F LC inh
O=C(NCCc1ccccc1)c1nc2c(nnn2Cc2ccccc2Cl)c(=O)[nH]1	-5	16657*	0	-2	-4
COC(=O)c1sc2ncccc2c1OCc1cccc(Cl)c1	-9	6164	-9	-1	-2
COc1ccccc1C1C=C(c2ccccc2)Nc2nnnn21 (stereo not given)	2	20241*	-25	?	0
Cc1cccc(NN=C(C(N)=O)C2=NC(C)(C)Cc3ccccc32)c1	.	.	57*	.	.
COc1ccc(N2C(=O)CSC23C(=O)N2CCCc4cccc3c42)cc1 (stereo not given)	-9	5932	0	0	-13
O=C(c1cccc(-c2ccccc2)c1)N1CC[C@@H](N2CCC(O)CC2)[C@H](O)C1	8	19128*	0	-1	11
O=C(NCCOc1ccccc1)NCC[C@H]1CCCCN1S(=O)(=O)c1cccs1	.	.	4	.	.
Cc1cc(C)n(-c2cc(N3CCC[C@H](C(=O)NCc4ccco4)C3)ncn2)n1	.	.	11	.	.
CC(NC(=O)c1ccc(Cl)s1)C1CCCO1 (stereo not given)	1	24646*	5	-2	-4
